According to PubChem BioAssay AID1159580 (chemical genetic matrix, 2015):
Out of some 5,500 compounds screened, about 2,000 (36%) were called active. Another 18% or so got no clear call; they are omitted. Rule as the data show it: active = normalized growth mostly below about 0.91 (no sharp cut-off); inconclusive = no clear call, values can overlap the other calls; inactive = mostly above about 0.92. Some of the results follow.

Assay: chemical genetic growth profiling, strain panel (AID 1159580);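 also: tested at 20 µM; growth read once vehicle control cultures reached saturation at 30 °C; 1 = growth at the plate median or of vehicle wells; lower values mean less growth of the strain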
Conditions: growth OD

Measured: normalized growth

CC1(C)S[C@@H]2[C@H](NC(=O)C(C(=O)O)c3ccccc3)C(=O)N2[C@H]1C(=O)O (stereo partly drawn)
inactive: S. cerevisiae deletion strains, locus YJR075W, strain HOC1, active compounds read low 0.987 | S. cerevisiae deletion strains, locus YKL009W, strain mrt4, active compounds read low 0.971 | S. cerevisiae deletion strains, locus YKL068W, active compounds read low 0.994 | S. cerevisiae deletion strains, locus YKL085W, strain MDH1 (second series), active compounds read low 1 | S. cerevisiae deletion strains, locus YKL085W, strain MDH1, active compounds read low 1 | S. cerevisiae deletion strains, locus YKL160W, strain elf1, active compounds read low 1 | S. cerevisiae deletion strains, locus YKR001C, strain vps1, active compounds read low 0.982 | S. cerevisiae deletion strains, locus YKR026C, strain gcn3, active compounds read low 0.985 | S. cerevisiae deletion strains, locus YKR091W, strain srl3, active compounds read low 0.975 | S. cerevisiae deletion strains, locus YLL001W, strain dnm1, active compounds read low 0.932 | S. cerevisiae deletion strains, locus YLL026W, active compounds read low 0.96 | S. cerevisiae deletion strains, locus YLL041C, strain sdh2, active compounds read low 0.982 | S. cerevisiae deletion strains, locus YLR027C, strain aat2, active compounds read low 0.976 | S. cerevisiae deletion strains, locus YLR039C, strain RIC1, active compounds read low 0.989 | S. cerevisiae deletion strains, locus YLR058C, strain SHM2, active compounds read low 0.989 | S. cerevisiae deletion strains, locus YLR102C, strain apc9, active compounds read low 0.997 | S. cerevisiae deletion strains, locus YLR113W, strain HOG1, active compounds read low 0.992 | S. cerevisiae deletion strains, locus YLR221C, strain rsa3, active compounds read low 0.928 | S. cerevisiae deletion strains, locus YLR258W, strain gsy2, active compounds read low 0.967 | S. cerevisiae deletion strains, locus YLR262C, strain YPT6 (second series), active compounds read low 1 | S. cerevisiae deletion strains, locus YLR262C, strain YPT6, active compounds read low 1 | S. cerevisiae deletion strains, locus YLR268W, strain sec22, active compounds read low 0.987 | S. cerevisiae deletion strains, locus YLR320W, strain mms22, active compounds read low 0.967 | S. cerevisiae deletion strains, locus YLR330W, strain CHS5, active compounds read low 0.992 | S. cerevisiae deletion strains, locus YLR342W, strain FKS1 (second series), active compounds read low 0.998 | S. cerevisiae deletion strains, locus YLR342W, strain FKS1, active compounds read low 0.982 | S. cerevisiae deletion strains, locus YLR357W, strain rsc2, active compounds read low 0.967 | S. cerevisiae deletion strains, locus YLR370C, strain arc18, active compounds read low 0.926 | S. cerevisiae deletion strains, locus YLR371W, strain rom2, active compounds read low 0.988 | S. cerevisiae deletion strains, locus YLR384C, strain iki3, active compounds read low 0.969 | S. cerevisiae deletion strains, locus YLR418C, strain cdc73, active compounds read low 0.984 | S. cerevisiae deletion strains, locus YML016C, strain PPZ1, active compounds read low 0.99 | S. cerevisiae deletion strains, locus YML032C, strain rad52, active compounds read low 0.981 | S. cerevisiae deletion strains, locus YML120C, strain ndi1, active compounds read low 0.946 | S. cerevisiae deletion strains, locus YML124C, strain tub3, active compounds read low 1 | S. cerevisiae deletion strains, locus YMR058W, strain fet3, active compounds read low 0.971 | S. cerevisiae deletion strains, locus YMR078C, strain ctf18, active compounds read low 0.985 | S. cerevisiae deletion strains, locus YMR125W, strain sto1, active compounds read low 0.956 | S. cerevisiae deletion strains, locus YMR129W, active compounds read low 1 | S. cerevisiae deletion strains, locus YMR205C, strain PFK2, active compounds read low 0.98 | S. cerevisiae deletion strains, locus YMR223W, strain ubp8, active compounds read low 0.987 | S. cerevisiae deletion strains, locus YMR231W, strain pep5, active compounds read low 0.988 | S. cerevisiae deletion strains, locus YMR307W, strain GAS1, active compounds read low 0.917 | S. cerevisiae deletion strains, locus YNL067W, strain RPL9B, active compounds read low 1 | S. cerevisiae deletion strains, locus YNL071W, strain lat1, active compounds read low 0.995 | S. cerevisiae deletion strains, locus YNL153C, strain GIM3, active compounds read low 0.989 | S. cerevisiae deletion strains, locus YNL183C, strain NPR1, active compounds read low 0.94 | S. cerevisiae deletion strains, locus YNL209W, strain ssb2, active compounds read low 0.969 | S. cerevisiae deletion strains, locus YNL233W, strain BNI4, active compounds read low 0.975 | S. cerevisiae deletion strains, locus YNL248C, strain rpa49, active compounds read low 1.02 | S. cerevisiae deletion strains, locus YNL250W, strain rad50, active compounds read low 0.975 | S. cerevisiae deletion strains, locus YNL271C, strain bni1, active compounds read low 0.984 | S. cerevisiae deletion strains, locus YNL298W, strain CLA4, active compounds read low 0.99 | S. cerevisiae deletion strains, locus YNL307C, strain MCK1, active compounds read low 0.992 | S. cerevisiae deletion strains, locus YNL322C, strain KRE1 (second series), active compounds read low 0.971 | S. cerevisiae deletion strains, locus YNL322C, strain KRE1, active compounds read low 0.997 | S. cerevisiae deletion strains, locus YNR049C, strain mso1, active compounds read low 0.962 | S. cerevisiae deletion strains, locus YNR052C, strain pop2, active compounds read low 0.983 | S. cerevisiae deletion strains, locus YOL006C, strain TOP1, active compounds read low 0.985 | S. cerevisiae deletion strains, locus YOL012C, strain htz1 1.06 | S. cerevisiae deletion strains, locus YOL147C, strain pex11, active compounds read low 0.982 | S. cerevisiae deletion strains, locus YOR001W, strain rrp6, active compounds read low 1 | S. cerevisiae deletion strains, locus YOR061W, strain CKA2, active compounds read low 0.994 | S. cerevisiae deletion strains, locus YOR069W, strain VPS5, active compounds read low 0.991 | S. cerevisiae deletion strains, locus YOR070C, strain gyp1, active compounds read low 0.972 | S. cerevisiae deletion strains, locus YOR080W, strain dia2, active compounds read low 0.972 | S. cerevisiae deletion strains, locus YOR083W, strain WHI5, active compounds read low 0.994 | S. cerevisiae deletion strains, locus YOR106W, strain vam3, active compounds read low 0.993 | S. cerevisiae deletion strains, locus YOR136W, strain idh2, active compounds read low 0.98 | S. cerevisiae deletion strains, locus YOR144C, strain elg1, active compounds read low 0.983 | S. cerevisiae deletion strains, locus YOR184W, strain ser1, active compounds read low 0.978 | S. cerevisiae deletion strains, locus YOR231W, strain MKK1, active compounds read low 1.04 | S. cerevisiae deletion strains, locus YOR265W, strain rbl2, active compounds read low 0.964 | S. cerevisiae deletion strains, locus YOR270C, strain vph1, active compounds read low 0.978 | S. cerevisiae deletion strains, locus YOR290C, strain snf2, active compounds read low 0.961 | S. cerevisiae deletion strains, locus YOR316C, strain cot1, active compounds read low 0.981 | S. cerevisiae deletion strains, locus YPL051W, strain arl3, active compounds read low 0.992 | S. cerevisiae deletion strains, locus YPL078C, strain atp4, active compounds read low 1.01 | S. cerevisiae deletion strains, locus YPL106C, strain sse1, active compounds read low 0.937 | S. cerevisiae deletion strains, locus YPL240C, strain hsp82, active compounds read low 0.971 | S. cerevisiae deletion strains, locus YPL241C, strain CIN2, active compounds read low 0.997 | S. cerevisiae deletion strains, locus YPL256C, strain CLN2, active compounds read low 1.03 | S. cerevisiae deletion strains, locus YPR119W, strain clb2, active compounds read low 0.991 | S. cerevisiae deletion strains, locus YPR141C, strain kar3, active compounds read low 0.977 | S. cerevisiae deletion strains, locus YPR163C, strain tif3, active compounds read low 0.989 | S. cerevisiae deletion strains, locus YPR167C, strain met16, active compounds read low 0.99 | S. cerevisiae deletion strains, strain wtn01, active compounds read low 0.984 | S. cerevisiae strains, strain wild type, active compounds read low 0.999
